Bioassay records (PubChem BioAssay)
Pol beta inh: qHTS Assay for Inhibitors of DNA Polymerase Beta; P06746; Pol beta primer extension/strand displacement, fluorescence kinetic; Potency, µM (series often up to 114 µM), inactives show at the highest dose activity change, negative = inhibition, hits mostly inhibitors; 340,000 compounds, 1.3% hits; note: potency is the fitted concentration of half-maximal effect; % is set by controls: 0 for no effect and ±100 for the full control effect
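Pol beta (10 nM) and compounds were preincubated 15 min at room temperature, then 50 nM substrate (final) started primer extension/strand displacement. Reads were taken at 0 and 10 min; concentration-response data were fitted to a four-parameter Hill equation.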
POLI inh: qHTS for Inhibitors of Polymerase Iota; DNA polymerase iota (Homo sapiens), Q9UNA4; Pol iota fluorescent replication assay, 10 min; Potency, µM (doses to about 115 µM), inactives show at the highest dose activity, negative = inhibition, most hits filed as inhibitors; 390,000 compounds, 1% hits; AID 588590, 2011; note: potency is the fitted concentration of half-maximal effect
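Pol iota at 10 nM preincubated 15 min with compounds at room temperature; reaction started with fluorescent substrate, 50 nM final. Fluorescence read kinetically at 0 and 10 min; buffer-only wells as negative control.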
PI4K2A block: qHTS for small molecular inhibitors of PI4K2A | Phosphatidylinositol 4-kinase type 2-alpha (Homo sapiens), Q9BTU6 | purified PI4K2A, ADP-Glo luminescence, 1 h; hits give low values | activity change, negative = inhibition, % at 76.9 µM | 420,000 compounds, 0.13% hits; in the data active = activity change below about -50%; inconclusive = mostly about -30% to -49%;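 note: -100% = wells without enzyme as full effect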
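PI4K2A activity was measured by ADP-Glo luminescence: enzyme (4 ug/mL stock) and phosphatidylinositol (1.2 mM stock) in Tris pH 7.5/MgCl2/EGTA/Triton X-100 buffer were reacted with ATP (300 microM stock) for one hour at ambient temperature.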
Pol eta inh-1: qHTS for Inhibitors of Polymerase Eta; DNA polymerase eta (Homo sapiens), Q9Y253; recombinant Pol eta, fluorescent DNA replication assay; Potency, µM (top dose mostly 114 µM), inactives show at the top dose activity change, negative = inhibition, hits mostly inhibitors; 390,000 compounds, 1.2% hits; AID 588591, 2011; note: potency is the fitted concentration of half-maximal effect; % is set by controls: 0 for no effect and ±100 for the full control effect
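Pol eta (10 nM) was preincubated with compounds for 15 min at room temperature, after which fluorescent replication substrate (50 nM final) was added to start the reaction. Fluorescence was read kinetically at 0 and 10 min.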
PI5P4K alpha inh: qHTS for Inhibitors of phosphatidylinositol 5-phosphate 4-kinase (PI5P4K). AID 652105, 2013. max response, %. Phosphatidylinositol 5-phosphate 4-kinase type-2 alpha (Homo sapiens), P48426. 330,000 compounds, 1.2% hits. PI5P4Kalpha enzyme, ADP-Glo luminescence, 60 min; hits give low values; active = max response of -50% or lower; inconclusive = between -30% and -50%; inactive = -30% or higher; note: value at the top dose of about 77 µM; % is set by controls: 0 for no effect and ±100 for the full control effect
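Controls without substrate or without enzyme flank wells where PI5P4Kalpha converts substrate using 5 microM ATP (final). Incubation lasts 60 minutes at room temperature; ADP formed is read by ADP-Glo luminescence.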
Pol kappa inh-1: qHTS for Inhibitors of Polymerase Kappa | Potency, µM (series often up to 107 µM), inactives show at the highest dose activity, negative = inhibition, most hits filed as inhibitors | DNA polymerase kappa (Homo sapiens), Q9UBT6 | 400,000 compounds, 0.53% hits | purified Pol kappa, fluorescent DNA synthesis assay, 10 min; note: potency is the fitted concentration of half-maximal effect; % is set by controls: 0 for no effect and ±100 for the full control effect
Target sequence (Q9UBT6 whole entry, looked up): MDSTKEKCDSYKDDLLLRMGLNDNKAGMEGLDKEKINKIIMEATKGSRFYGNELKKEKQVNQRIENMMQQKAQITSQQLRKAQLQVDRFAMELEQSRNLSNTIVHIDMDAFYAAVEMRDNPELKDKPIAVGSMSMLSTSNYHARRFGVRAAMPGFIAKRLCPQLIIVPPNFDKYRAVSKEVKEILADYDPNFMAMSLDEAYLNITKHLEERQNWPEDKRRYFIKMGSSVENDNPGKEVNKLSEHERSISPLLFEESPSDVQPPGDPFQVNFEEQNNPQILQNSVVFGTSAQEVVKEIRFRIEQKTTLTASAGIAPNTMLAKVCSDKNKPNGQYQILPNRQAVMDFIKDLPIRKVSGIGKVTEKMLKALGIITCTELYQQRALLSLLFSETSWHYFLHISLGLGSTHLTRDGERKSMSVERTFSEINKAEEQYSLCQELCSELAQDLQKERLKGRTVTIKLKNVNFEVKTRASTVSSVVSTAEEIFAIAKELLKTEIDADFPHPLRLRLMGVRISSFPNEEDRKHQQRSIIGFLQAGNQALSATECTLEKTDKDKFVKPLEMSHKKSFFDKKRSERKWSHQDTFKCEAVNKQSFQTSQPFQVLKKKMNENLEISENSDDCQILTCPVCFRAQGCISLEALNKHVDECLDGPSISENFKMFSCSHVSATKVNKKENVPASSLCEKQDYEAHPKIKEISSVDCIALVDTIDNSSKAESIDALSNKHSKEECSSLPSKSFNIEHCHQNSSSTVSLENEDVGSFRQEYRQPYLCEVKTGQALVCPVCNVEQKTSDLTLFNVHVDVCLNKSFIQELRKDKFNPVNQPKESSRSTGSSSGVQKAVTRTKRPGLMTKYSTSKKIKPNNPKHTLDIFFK
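Activity was followed as the change in fluorescence between reads at 0 and 10 min after starting the reaction with 50 nM substrate. Beforehand, 10 nM polymerase had been preincubated with compound for 15 min at room temperature.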
GALK inh confirm: Confirmation Assay for Inhibitors of Human Galactokinase (GALK); shares compounds with Pol eta inh-1; purified GALK, Kinase-Glo ATP depletion luminescence; Potency, µM (doses to about 115 µM), inactives show at the highest dose activity, negative = inhibition, usual class: inhibitors; 150 compounds, 70% hits
Redox cycling: Confirmatory Assay for Inhibitors of Human Galactokinase (GALK): Phenol-HRP redox assay counterscreen | Phenol red-HRP H2O2 redox cycling, absorbance 600 nm | Potency, µM (top dose mostly 115 µM), without a hit: top-dose activity change, negative = H2O2 signal, actives largely listed as inhibitors | 150 compounds, 40% hits | AID 2035, 2009 | shares compounds with Pol eta inh-1
HEK293 viability: Secondary Assay for Inhibitors of Human Galactokinase (GALK): HEK-293 Cell Viability Assay; 170 compounds, 10% hits; HEK-293 viability, ATP luminescence (CellTiter-Glo), 24/48 h; AID 2547, 2010; shares compounds with Pol eta inh-1; Potency, µM (titrated, usually from 46.1 µM), without a hit: at the highest dose activity change, negative = cytotoxicity, actives largely listed as inhibitors; note: potency is the fitted concentration of half-maximal effect; % is set by controls: 0 for no effect and ±100 for the full control effect
Pol kappa inh-2: qHTS for Inhibitors of Polymerase Kappa: Confirmatory Assay for Cherry-picked Compounds | shares compounds with Pol eta inh-1 | purified Pol-kappa, fluorescent strand-displacement substrate | Potency, µM, most hits filed as inhibitors | 920 compounds, 76% hits | AID 720501, 2013; note: potency is the fitted concentration of half-maximal effect
Pol eta inh-2: qHTS for Inhibitors of Polymerase Eta: Confirmatory Assay for Cherry-picked Compounds; Pol eta primer extension, TAMRA/BHQ fluorescence, 10 min; shares compounds with Pol eta inh-1; AID 720502, 2013; 2,600 compounds, 64% hits; Potency, µM, usual class: inhibitors; note: potency is the fitted concentration of half-maximal effect
* marks the source's active call; other numbers are inactive results; ? = inconclusive; . = no result given; ! = not active in a repeat; [ ] = dose if it differs, or a comment. A selection: hits, their analogues and other compounds. The true share with any hit is near 2.8%. Unless noted, calls come from the whole dose curve; as a rule, active = well fitted curve in the direction sought with a large enough effect; inconclusive = small, poorly fitted or top-dose-only effect, or another doubt; inactive = no such curve, though single readings can be large; an effect the other way counts as inactive or inconclusive.

SMILES	Pol beta inh	POLI inh	PI4K2A block	Pol eta inh-1	PI5P4K alpha inh	Pol kappa inh-1	Pol eta inh-2	others
Cn1c(=O)c(Nc2ccc(O)cc2)c2c3c(cccc31)C(=O)c1ccccc1-2	32µM*	16µM*	-21	14µM*	?	?	?
C(=N/N1CCN(c2ccccc2)CC1)/c1ccco1	.	.	-7	.	.	.	.
O=C(CSc1nc2nc(-c3cccs3)cc(C(F)(F)F)c2c(=O)[nH]1)NCc1ccco1	56µM*	?	1	18µM*	?	-41%	38*
Cc1ccc(Cn2cnc3c(cnn3C(C)(C)C)c2=O)cc1F	.	27%	.	.	.	-7%	.
S=c1[nH]nc(-c2n[nH]c3c2CCC3)n1/N=C/C=C/c1ccco1	40µM*	?	-3	25µM*	-52*	79µM*	30*
O=C(NCc1ccccc1)c1ccc2c(=O)[nH]c3c(C(=O)NCC4CCCO4)sc(=S)n3c2c1 (stereo not drawn)	?	38%	-3	?	-17	-15%	?
NC(=S)n1[nH]c(-c2ccc([N+](=O)[O-])cc2)c(N=Nc2ccccc2[N+](=O)[O-])c1=O	16µM*	?	-6	6.3µM*	-21	-3%	.	Pol kappa inh-2=8.4*
COc1ccc(/C=N/NC(=O)c2ccc(O)cc2O)cc1CSc1ccccn1	20µM*	?	-1	14µM*	-71*	79µM*	?
COCCNC(=O)C1Nc2ccc(C(F)(F)F)cc2C2C=CCC12 (stereo not drawn)	.	?	-4	-20%	-21	-14%	.
CCC(=O)N1CCc2cc(CNS(=O)(=O)c3ccc(Cl)s3)ccc21	36%	15%	0	-12%	.	-21%[60.1 µM]	.
N#Cc1c(NC(=O)COC(=O)c2ccc(O)cc2O)sc2c1CCC2	.	?	-6	20µM*	?	79µM*	?
O=C(O)COc1ccccc1/C=C1\SC(=S)N(NC(=O)c2ccccc2O)C1=O	.	7.1µM*	-6	32µM*	?	32µM*	?	Pol kappa inh-2=7.5*
COc1ccc(/C=C/C(=O)NCC(=O)N=Nc2c(O)[nH]c3ccc([N+](=O)[O-])cc23)cc1	50µM*	34%	1	35µM*	-18	-6%	.	Pol kappa inh-2=84*
Cc1cc(C)c(NC(=O)Cn2nc3c(cc2=O)CCCC3)c(C)c1	1%	29%	-3	-23%	.	-7%[60.1 µM]	.
Cc1c(C(=O)O)cccc1-c1ccc(/C=N/n2cnnc2)o1	25µM*	35µM*	1	20µM*	-5	89µM*	48*	Pol kappa inh-2=15*
O=C(Oc1ccccc1Cl)c1ccc2c(=O)n3c(nc2c1)CCC3	.	6%	-6	?	0	-7%	.
COc1cc(/C=C2\SC(=O)NC2=O)ccc1Oc1ccc([N+](=O)[O-])cc1[N+](=O)[O-]	89µM*	?	5	50µM*	3	?	?
COc1cc(/C=C2\C(=N)N3N=C(S(=O)(=O)CC(C)C)SC3=NC2=O)ccc1OC(=O)c1ccco1	-22%	.	.	.	.	.	.	GALK inh confirm=27µM*;Redox cycling=-4%;HEK293 viability=3%
CCOC(=O)N1CCN(C(=O)Cn2ncc3ccccc32)CC1	20µM*	?	-5	?	-20	?	?
S=c1[nH]nc(Cc2sc(-c3ccccc3)nc2-c2ccccc2)o1	1%	-2%	5	-1%	-5	-13%	.	GALK inh confirm=33µM*;Redox cycling=-10%;HEK293 viability=-6%
CNC(=O)c1c[nH]c2ccc(S(=O)(=O)Nc3cccc(Cl)c3C)cc2c1=O	32µM*	?	-2	?	.	?	?	Pol kappa inh-2=21*
COc1cc(Cl)c(C)cc1NC(=O)c1ccc2c(SCC(=O)O)c3c(nc2c1)CCCC3	20µM*!	121%	0	50µM*!	-19	-12%	?	Pol kappa inh-2=75*
Nc1ccc(S(=O)(=O)c2cc(O)c3ccccc3c2O)cc1	.	?	-13	40µM*	-78*	-16%	?	Pol kappa inh-2=84*
O=P(O)(O)OCC(O)CO (stereo not drawn)	.	.	3	.	.	.	.
Cc1ccccc1OCC(=O)OCC(=O)Nc1ncc(Cl)c(C)c1Cl	.	?	-6	28µM*	-19	?	?	Pol kappa inh-2=?
O=c1cc(O)nc(SCc2ccccc2)n1-c1ccccc1	14%	?	2	-9%	-21	?	.
O=C(CSc1nc(C2CC2)nc2sc3c(c12)CCCC3)NCc1ccco1	-3%	8%	-7	-1%	.	-4%	.
